biological target: Neurogenic locus notch homolog protein 3 (Homo sapiens) (UniProt Q9UM47); test: NOTCH3 binders on small-molecule microarray, primary screen, biochemical, 635/667 nm fluorescence (AID 1096); conditions: NOTCH3 binding, 635 nm fluorescence, higher = more signal
Sequence (Q9UM47 whole entry, looked up): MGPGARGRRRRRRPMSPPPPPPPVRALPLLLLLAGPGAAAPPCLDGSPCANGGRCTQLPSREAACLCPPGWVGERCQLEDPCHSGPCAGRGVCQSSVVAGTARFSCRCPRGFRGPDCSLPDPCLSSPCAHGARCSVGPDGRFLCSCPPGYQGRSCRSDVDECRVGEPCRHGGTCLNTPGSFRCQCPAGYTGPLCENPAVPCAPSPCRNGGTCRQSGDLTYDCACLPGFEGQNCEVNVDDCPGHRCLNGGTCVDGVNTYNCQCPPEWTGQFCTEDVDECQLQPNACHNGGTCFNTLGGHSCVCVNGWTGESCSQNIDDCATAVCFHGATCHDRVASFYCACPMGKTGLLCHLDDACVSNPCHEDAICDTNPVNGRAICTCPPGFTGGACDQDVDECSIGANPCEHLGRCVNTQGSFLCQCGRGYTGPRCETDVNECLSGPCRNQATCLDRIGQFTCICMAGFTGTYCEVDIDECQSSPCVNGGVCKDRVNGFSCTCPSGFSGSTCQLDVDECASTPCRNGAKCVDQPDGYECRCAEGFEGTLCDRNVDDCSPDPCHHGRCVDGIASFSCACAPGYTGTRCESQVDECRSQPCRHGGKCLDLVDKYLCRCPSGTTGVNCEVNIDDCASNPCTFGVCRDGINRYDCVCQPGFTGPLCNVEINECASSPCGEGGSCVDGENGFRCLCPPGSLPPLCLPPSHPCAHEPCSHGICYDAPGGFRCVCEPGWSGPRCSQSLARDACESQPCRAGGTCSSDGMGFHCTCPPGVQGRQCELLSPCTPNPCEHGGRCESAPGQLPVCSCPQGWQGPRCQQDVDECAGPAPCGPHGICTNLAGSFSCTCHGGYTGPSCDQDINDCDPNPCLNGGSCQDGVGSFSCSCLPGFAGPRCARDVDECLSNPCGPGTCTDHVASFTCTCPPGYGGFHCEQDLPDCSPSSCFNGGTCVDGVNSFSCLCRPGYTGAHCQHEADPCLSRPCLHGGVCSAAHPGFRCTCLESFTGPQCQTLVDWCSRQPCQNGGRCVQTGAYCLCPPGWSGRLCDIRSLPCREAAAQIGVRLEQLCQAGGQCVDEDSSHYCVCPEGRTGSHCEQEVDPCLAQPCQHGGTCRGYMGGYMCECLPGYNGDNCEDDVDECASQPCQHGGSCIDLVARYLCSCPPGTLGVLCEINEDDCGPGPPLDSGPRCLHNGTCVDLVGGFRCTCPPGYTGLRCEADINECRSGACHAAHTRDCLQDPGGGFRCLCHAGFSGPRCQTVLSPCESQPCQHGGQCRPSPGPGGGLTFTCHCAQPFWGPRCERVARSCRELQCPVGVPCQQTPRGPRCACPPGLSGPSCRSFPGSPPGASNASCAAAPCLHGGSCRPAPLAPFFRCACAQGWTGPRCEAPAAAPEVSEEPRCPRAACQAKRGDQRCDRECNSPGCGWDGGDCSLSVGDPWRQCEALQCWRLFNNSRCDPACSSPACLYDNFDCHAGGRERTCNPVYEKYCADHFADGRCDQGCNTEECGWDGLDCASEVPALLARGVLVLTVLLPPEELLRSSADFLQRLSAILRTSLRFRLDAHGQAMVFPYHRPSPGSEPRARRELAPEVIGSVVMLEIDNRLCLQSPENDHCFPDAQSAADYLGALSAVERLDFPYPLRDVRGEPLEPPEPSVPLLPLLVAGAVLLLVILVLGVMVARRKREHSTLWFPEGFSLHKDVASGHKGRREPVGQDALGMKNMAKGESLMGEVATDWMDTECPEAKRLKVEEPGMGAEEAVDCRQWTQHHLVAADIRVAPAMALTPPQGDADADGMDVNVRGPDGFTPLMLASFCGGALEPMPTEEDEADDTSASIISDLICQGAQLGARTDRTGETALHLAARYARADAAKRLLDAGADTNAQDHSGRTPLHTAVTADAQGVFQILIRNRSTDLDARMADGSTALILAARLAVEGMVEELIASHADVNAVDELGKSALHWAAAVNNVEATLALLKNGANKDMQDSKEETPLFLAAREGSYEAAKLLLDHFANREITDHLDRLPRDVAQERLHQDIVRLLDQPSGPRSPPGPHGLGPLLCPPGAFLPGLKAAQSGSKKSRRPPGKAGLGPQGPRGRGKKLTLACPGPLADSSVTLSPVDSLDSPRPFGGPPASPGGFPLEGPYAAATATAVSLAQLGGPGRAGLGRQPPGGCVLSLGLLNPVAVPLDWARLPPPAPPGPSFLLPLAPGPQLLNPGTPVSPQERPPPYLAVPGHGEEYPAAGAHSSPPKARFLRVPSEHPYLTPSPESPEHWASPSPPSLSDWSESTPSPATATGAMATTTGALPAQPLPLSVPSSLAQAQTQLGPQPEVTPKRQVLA

Row | SMILES | composite z-score
1 | CO[C@H]1O[C@H](CO)[C@@H](OC(=O)Nc2cccc(F)c2)[C@H](OC(=O)Nc2ccccc2-c2ccccc2)[C@@H]1OC(=O)Nc1ccccc1-c1ccccc1 | 1.05
2 | CCOC(=O)N1C(c2ccc(OCCCO)cc2)=NC(C(=O)OC)N1C(=O)OCC (centres undefined) | 1.09
3 | COCCCNC(=O)[C@@]1(Cc2ccccc2I)c2ccccc2C(=O)N(Cc2ccccc2)[C@H]1c1ccc(CO)cc1 | -1.37
4 | COc1ccc(C#Cc2ccc3c(c2)[C@]2(C(=O)N3)[C@H](C(=O)N3CCN(c4ncccn4)CC3)[C@H]3C(=O)O[C@H](c4ccccc4)[C@H](c4ccccc4)N3[C@@H]2c2ccc(O)cc2)cc1 | 0.853
5 | CN(C)CCCC[C@@H]1NC(=O)[C@@H]2C[C@H](C(=O)NCc3ccc(F)cc3)[C@H](c3cccc(OCCO)c3)N2C1=O | 1.11
6 | O=C1O[C@@H](c2ccccc2)[C@@H](c2ccccc2)N2[C@@H](c3ccc(O)cc3)[C@]3(C(=O)Nc4ccc(C#CCCO)cc43)[C@@H](C(=O)O)[C@H]12 | 0.314
7 | CC(C)NC(=O)[C@@]1(c2ccc([N+](=O)[O-])cc2)CC(=O)N(C(C)C)[C@@H]1c1ccc(CO)cc1 | -0.323
8 | C=CCC(OC(C)=O)[C@@H]1[C@@H](N(Cc2ccc(-c3cccc(C(F)(F)F)c3)o2)C(=O)Cc2ccc(OC)cc2)c2cc(OCCCO)ccc2N1C(=O)Cc1ccc(OC)cc1 (some centres undefined) | -0.869
9 | C[n+]1ccc2ccc(O)cc2c1 | 1.05
10 | C=C(CCCC)/C(=C/C[C@H](OC(C)=O)c1ccc(CO)o1)c1cc(C(=O)OC)ccc1OC | 1.09
11 | COCCOC(=O)N1C(=O)[C@@]2(c3cc(C#Cc4ccc(OC)cc4)ccc31)[C@H](c1ccc(OCCO)cc1)N1[C@H](c3ccccc3)[C@H](c3ccccc3)OC(=O)[C@H]1[C@@H]2C(=O)N1CCc2cc(OC)c(OC)cc2C1 | 1.12
12 | CC(C)C(O)C1C=CC2C(=O)N(C)C(=O)C2N1N1CCCCC1 (centres undefined) | 0.217
13 | CCN(CC)c1ccc(N2CC=CC34O[C@@H]5C=CCOC(=O)[C@@H]5[C@H]3C(=O)N(CCCCCO)[C@@H]4C2=O)cc1 (some centres undefined) | -0.589
14 | Cc1cc(C)c(C(O)C2C=CC3C(=O)NC(=O)C3N2Nc2ccccn2)c(C)c1 (centres undefined) | 0.525
